Data on 40 compounds can be found in PubChem BioAssay (NCI).

About 83,000 compounds went through this panel and 20% of them were active in at least one assay; those are over-represented in the sample as a whole.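 Cell lines were cultured in 96-well plates, exposed to a single compound concentration, and assessed for percent growth 48 hours later.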 A number with no mark means an inactive call. Calls of active or inactive are those of the source.

In the experiment the test system is COLO 205 colon. In words: NCI-60 one-dose screen, 48 h (100 = growth as untreated, 0 = no growth, -100 = all killed). Particulars: 10 µM. The method, then:
Cells are grown in 96 well plates and exposed to the test compound for 48 hours. Compounds are tested at a single concentration, which is 10^-5 M for most compounds. The reported endpoint is percent growth (GI% or GIPRCNT), where numbers from 0 - 100% represent growth inhibition, and numbers from -100% - 0 represent cell death. For example, a value of 40 represents 60% growth inhibition. A value of 0 means no net growth occurred over the course of the experiment. A value of -40 indicates 40% of cells at the beginning of the experiment died by the end of the experiment. A value of -100 means all cells are dead at the end of the experiment.
NCI-60 Human Tumor Cell Lines Screen was performed using the standard one-dose NCI protocol, which is described in more detail at https://dtp.cancer.gov/discovery_development/nci-60/default.htm.
Compounds with GIPRCNT values below 10 were considered active. Activity score was based on GIPRCNT using the following formula: […]
Score is 0 for GIPRCNT values of 100 or above, 50 for GIPRCNT values of 0, and 100 for GIPRCNT values of -100.
For the compound `CCCCCCCCCCCCCCCCCCCC(=O)NCCc1c[nH]c2ccc(OC(=O)NOCCOCCOCCOCCOCCOCCOCCOCCOCCOCCOCCOCCOCCOCCOCCOCCOCCOCCOCCOCCOCCOCCOC)cc12`, the growth was -100% (active).

Regarding `COc1ccc2[nH]c(O)c(N=NC(=O)COc3ccc(NC(=O)Nc4ccc(Cl)c(Cl)c4)cc3)c2c1`, the growth is -49.3% (active).

In the case of `O=C1NC(=NC23CC4CC(CC(C4)C2)C3)N/C1=C\c1ccc2ncsc2c1`, the growth is -29.6% (active).

On to `CO[C@@H]1CSS[C@H]1Cn1nc(-c2ccc(Oc3ccccc3)cc2)c2c(N)ncnc21`, for which the growth was 61.8%. The figure for `COc1ccc(CN2[C@H](C(=O)NCCCCCCC(=O)NO)Cc3c([nH]c4ccccc34)[C@H]2C2CC2)cc1` is -94.8% (active).

Take `CCC(C)S(=O)(=O)c1oc(-c2ccc(C)cc2)nc1S(=O)(=O)c1ccccc1` (stereo not given): the growth is -85.5% (active). The figure for `CC1(c2ccccc2)NC(=O)N(CC(=O)Nc2ccc(C(=O)/C=C/c3ccc(Cl)cc3)cc2)C1=O` (stereo not given) is -24.4% (active). The figure for `CN1CCN(c2ccc(Nc3nc(NCCCNC(=O)c4ccc(F)cc4)c4sccc4n3)cc2)CC1` is 90.3%; for `COc1cc(/C=C/C(=O)c2cc(OC)c(OC)c(OC)c2)ccc1Oc1nc(Nc2ccc(F)cc2)nc(N(C)C)n1` it is 7.64% (active). To `COc1cc2c3c(n(CCCNC(C)C)c(=O)c2cc1OC)-c1nc2c(cc1C3=O)OCO2` belongs -67.6% (active); to `CCOC(=O)C(Cc1ccccc1)N1C(=O)/C(=C/N2N=C(c3ccc(OC)cc3)CC2c2ccc3ccccc3c2)SC1=S` (stereo not given), -86% (active). For `O=C(CSc1nnc(-c2ccc3nc(-c4ccccc4)[nH]c3c2)o1)Nc1ccc(Cl)cc1`, the growth was 73.2%.

In the case of `O=C(c1ccc(O)cc1)C1[C@H](c2ccc(Br)cc2)[C@@H](c2ccccc2)NC12C(=O)Nc1ccc(Br)cc12` (stereo not given in full), the growth is -85.2% (active).

For `O=C(N/N=C/c1ccc(B(O)O)o1)c1[nH]c2ccc(Br)cc2c1-c1ccccc1`, the growth is -43.2% (active). The figure for `CN1CCN(c2ccc(C(=O)/C=C/c3cc(C(F)(F)F)ccc3Cl)cc2)CC1` is -97% (active). Turning to `NS(=O)(=O)c1ccc(NC(=O)CSc2ccc(-c3ccc(Cl)cc3)nn2)c(Br)c1`, the growth is 69.4%. Turning to `CCOc1ccc(/C=N/NC(=O)Cn2nc(Cc3ccccc3)c3onc(C)c3c2=O)cc1`, the growth was 29.2%.

As for `CNC(=O)c1cc(-c2ccc(NC(=O)Nc3ccc(C)cc3)cc2)nc2cccnc12`, the growth is 115%. To `CO[C@H]1CSS[C@@H]1Cn1nc(-c2ccc(Oc3ccccc3)cc2)c2c(N)ncnc21` belongs 36.1%; to `O=C(/C=C/Nc1ccc(F)cc1F)c1ccc2c(c1)Nc1ccccc1S2`, 80.6%; to `COc1ccc2[nH]c(=O)c(CSc3ccc(Nc4nccc(-c5ccc(Cl)cc5)n4)cc3)cc2c1`, 108%. For the compound `CC1=C2C(=C[C@@](C)(CO)[C@@H]2O)/C(=N\N)[C@](C)(O)C12CC2`, the growth is -79.4% (active). The figure for `Cc1ccc(/C=C/C(=O)c2ccc(NC(=O)CSc3nnc(-c4c[nH]c5ccccc45)n3-c3ccccc3)cc2)c(C)c1` is 70.5%; for `Cc1cc(=O)oc2cc(OCCCCOc3ccc(/C=C/C(=O)Nc4ccc(F)c(Cl)c4)cc3)ccc12` it is 115%; for `O=C(c1ccc(Cl)cc1)C1[C@H](c2ccc(Br)cc2)[C@@H](c2ccccc2)NC12C(=O)Nc1ccc(Br)cc12` (stereo not given in full) it is -88.2% (active). To `COc1ccc(-c2cc(-c3cc(C(=O)c4ccccc4)n4ccc(C)cc34)nc(N)c2C#N)cc1` belongs 73%. To `COc1ccc2nc(Nc3cccc(NC(=O)c4ccc(CN5CCN(C)CC5)c(C(F)(F)F)c4)c3)ccc2c1` belongs -90.3% (active); to `O=C(NCCCCC(c1ccc(F)cc1)c1ccc(F)cc1)NCCCc1cccnc1`, -12.1% (active). For `CN(C)c1ccc(/C=C/c2nc3ccccc3c(=O)n2CC(=O)Nc2ccccc2)cc1`, the growth is 69.6%.

Regarding `O=C(CS(=O)(=O)c1oc(-c2ccc(Cl)cc2)nc1S(=O)(=O)c1ccccc1)N1CCCC1`, the growth is -91% (active). To `CC(C)(C)c1ccc(NCc2cn(-c3ccc(C(=O)O)cc3)nc2-c2ccc(C#N)cc2)cc1` belongs 34.8%; to `COc1cc2c3c(n(CCCNCCO)c(=O)c2cc1OC)-c1nc2c(cc1C3=O)OCO2`, 2.13% (active).

Consider `COc1ccc2nc(Cl)c(-c3cc(-c4ccccc4)nc(=O)[nH]3)cc2c1`, for which the growth was 92.9%.

Regarding `CN1CCN(c2ccc(C(=O)/C=C/c3cc(Br)ccc3F)cc2)CC1`, the growth was 34.8%. As for `CN1CCN(Cc2ccc(C(=O)Nc3cccc(Nc4ccc5c(O)cccc5n4)c3)cc2C(F)(F)F)CC1`, the growth was -78.6% (active).

As for `N#C/C(=C\c1ccc(N(c2ccccc2)c2ccccc2)cc1)C(N)=O`, the growth is 19.7%. `O=C(CSc1nnc(-c2c[nH]c3ccccc23)n1-c1ccccc1)Nc1ccc(C(=O)/C=C/c2ccc(Cl)cc2)cc1`: the growth was 89.7%. The figure for `CC1(C)CC[C@]2(C(=O)N3CCOCC3)CC[C@]3(C)C(=CC[C@@H]4[C@@]5(C)CC[C@H](NCO)C(C)(C)[C@@H]5CC[C@]43C)[C@H]2C1` is -72.7% (active).

`O=C(Nc1nc2ccccc2s1)c1ccc(Br)cc1`: the growth was 107%.

Regarding `Cc1cc(C)nc(/N=C(\N)Nc2ccc(S(=O)(=O)Nc3nc(C)cc(C)n3)cc2)n1`, the growth is 120%.
